Data on 20 compounds can be found in PubChem BioAssay (EPA / NIEHS).

Activity calls are given as the source filed them. Rule for the calls: active = hit-call score of the fitted dose curve at least 0.9, where 1 is the maximum; inactive = score below 0.9.

As a reminder, the AC50 is the midpoint of the concentration-response curve, whichever way the signal moves.

Read-out in one test: not listed separately
The experiment in a line: CEETOX_H295R_PROG: CeeTox H295R High-throughput Steroidogenesis Assay for Progesterone (PROG) (AID 2283442).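 For AC50: human H295R adrenal cells primed with 10 µM forskolin before dosing; progesterone secreted into medium by H295R cells measured by HPLC-MS/MS.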 The note with it: actives raise or lower the signal. An outline of the steps: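 Steps: seed H295R cells and let them adhere overnight; prime 48 h with 10 uM forskolin; dose with compound in DMSO at 0.1% final for 48 h; extract medium steroids with MTBE; measure progesterone by LC-MS/MS. MTT viability was run in the same wells.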
In the case of `C#CC(C)(C)NC(=O)c1cc(Cl)cc(Cl)c1`, the AC50 was 10.4 µM (active).
Take `CCCSP(=O)(OCC)Oc1ccc(Br)cc1Cl` (centres undefined): the call was inactive.
On the same count and under the same terms, for `FC(F)C(F)(F)OCC(Cn1cncn1)c1ccc(Cl)cc1Cl` (centres undefined) the value was “inactive”.
In the case of `C[Si](Cn1cncn1)(c1ccc(F)cc1)c1ccc(F)cc1`, the compound was classed as inactive.
On to `CCOP(=S)(OCC)Oc1cc(C)nc(C(C)C)n1`, for which the AC50 was 26 µM (active).
As to `CCCCN(CC)c1c([N+](=O)[O-])cc(C(F)(F)F)cc1[N+](=O)[O-]`, the compound was classed as inactive.
Same read-out and setting: with `C#CCC1=C(C)C(OC(=O)C2C(C=C(C)C)C2(C)C)CC1=O` (centres undefined) the entry was “inactive”.
Turning to `CCOP(=S)(OCC)Oc1ccc([N+](=O)[O-])cc1`, the AC50 was 0.444 µM (active).
As for `CCCSP(=O)(OCC)SCCC`, the outcome was inactive.

Read-out in a further test: Tumor necrosis factor receptor superfamily member 6 (Homo sapiens) (UniProt P25445)
The experiment in a line: LTEA_HepaRG_FAS: Life Technologies and Expression Analysis (LTEA) Assay for Fas cell surface death receptor (FAS) using HepaRG (AID 2283447). The note with it: mRNA level, 48 h; actives raise or lower the signal. In outline: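 Differentiated human HepaRG cells, pre-cultured 48 h, were exposed in duplicate for 48 h to 8-point half-log concentrations (top 100 uM, 0.5% DMSO) in serum-free induction medium; FAS mRNA measured by qRT-PCR, normalized to ACTB/GAPDH/POLR2A, bidirectional fit versus DMSO.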
`Cc1cc(C2CC2)nc(Nc2ccccc2)n1`: the outcome was inactive.
With `CSc1nnc(C(C)(C)C)c(=O)n1N`, the compound was classed as inactive.
With `CCCOCC(=Nc1ccc(Cl)cc1C(F)(F)F)n1ccnc1`, the call was inactive.
The same measure, in the same setting: for `CN(C)C(=O)Nc1cccc(C(F)(F)F)c1` the value was “inactive”; for `CN(C)NC(=O)CCC(=O)O`, “inactive”; for `CNc1cnn(-c2cccc(C(F)(F)F)c2)c(=O)c1Cl`, “inactive”.
Still for that read-out and setting: for `CC(C)[C@H](C(=O)O[C@H](C#N)c1cccc(Oc2ccccc2)c1)c1ccc(Cl)cc1` the value was “inactive”; for `CCOP(=O)(NC(C)C)Oc1ccc(SC)c(C)c1` (centres undefined), “inactive”.
On to `CNC(=O)ON=C(C)SC`, for which the call was inactive.
The same measure, in the same setting: with `Nc1c(Cl)cc([N+](=O)[O-])cc1Cl` the entry was “inactive”; with `C#CC(C)(C)NC(=O)c1cc(Cl)cc(Cl)c1`, “inactive”; with `CCCSP(=O)(OCC)Oc1ccc(Br)cc1Cl` (centres undefined), “inactive”.
As to `FC(F)C(F)(F)OCC(Cn1cncn1)c1ccc(Cl)cc1Cl` (centres undefined), the AC50 is 72.2 µM (active).
Take `CCCSP(=O)(OCC)SCCC`: the outcome was inactive.
On the same count and under the same terms, with `Cc1ccn2nc(S(=O)(=O)Nc3c(F)cccc3F)nc2n1` the entry was “inactive”.
